Results as given in PubChem BioAssay (Tox21).
Records with an inconclusive call do not appear. Entries that show only a call come without a potency. Activity calls are given as the source filed them. Unless noted, calls come from the whole dose curve; as a rule, active = well fitted curve in the direction sought with a large enough effect in the repeat runs; inconclusive = weak or mixed curves; inactive = no such curve, though single readings can be large; an effect the other way counts as inactive or inconclusive.

What was measured:
[1] = qHTS assay to identify small molecule antagonists of the glucocorticoid receptor (GR) signaling pathway - cell viability counter screen (AID 720693); note: nearly all actives have a fitted effect of over 55% in size; note: potency is the fitted concentration of half-maximal effect
[2] = qHTS assay for identifying genotoxic compounds that show differential cytotoxicity against isogenic chicken DT40 cell lines with known DNA damage response pathways - wild type cell line (AID 743012); note: nearly all actives have a fitted effect of over 60% in size; note: potency is the fitted concentration of half-maximal effect
How it was run: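 First, wild type DT40 cells were plated at 300 per well and equilibrated about 0.5 h at 37 C/5% CO2. Next, compounds in DMSO were added and exposure lasted 40 h. Finally, CellTiter-Glo was added for 30 min at room temperature and luminescence recorded.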

[3] = qHTS assay for identifying genotoxic compounds that show differential cytotoxicity against isogenic chicken DT40 cell lines with known DNA damage response pathways - Rev3 mutant cell line (AID 743014); note: nearly all actives have a fitted effect of over 55% in size; note: potency is the fitted concentration of half-maximal effect
[4] = qHTS assay for identifying genotoxic compounds that show differential cytotoxicity against isogenic chicken DT40 cell lines with known DNA damage response pathways - Rad54/Ku70 mutant cell line (AID 743015); note: nearly all actives have a fitted effect of over 60% in size; note: potency is the fitted concentration of half-maximal effect
[5] = target: Androgen receptor (Homo sapiens) (UniProt P10275); test: qHTS assay to identify small molecule agonists of the androgen receptor (AR) signaling pathway (AID 743036; active = well fitted activation curve with a large enough effect in the signal ratio in the repeat runs, with a control signal flat, not every such curve was filed as active; the % refers to the signal ratio)
How it was run: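 Beta-lactamase under UAS control, stably integrated in HEK293 GripTite cells, reports receptor activation. After 16 h compound treatment, cells received FRET substrate for 2 h at room temperature before fluorescence reading.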

[6] = target: Androgen receptor (Homo sapiens) (UniProt P10275); test: qHTS assay to identify small molecule agonists of the androgen receptor (AR) signaling pathway using the MDA cell line (AID 743040; note: nearly all actives have a fitted effect of over 20% in size)
How it was run: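 After a 5 h incubation at 37C and 0% CO2, MDA-kb2 reporter cells were dosed with compounds in DMSO and kept 16 h under the same conditions. Luciferase activity was then read as luminescence with ONE-Glo.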

[7] = qHTS assay to identify small molecule antagonists of the androgen receptor (AR) signaling pathway using the MDA cell line - cell viability counter screen (AID 743041; note: nearly all actives have a fitted effect of over 45% in size; note: potency is the fitted concentration of half-maximal effect)
How it was run: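 R1881-driven MDA-kb2 AR-luc cells, 3,000/well, were dosed with library compounds for 16 h; cell health came from CellTiter-Fluor fluorescence in the reporter wells.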

[8] = target: Androgen receptor (Homo sapiens) (UniProt P10275); test: qHTS assay to identify small molecule antagonists of the androgen receptor (AR) signaling pathway using the MDA cell line (AID 743042; note: nearly all actives have a fitted effect of over 55% in size; note: potency is the fitted concentration of half-maximal effect)
How it was run: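 Antagonist mode: compounds plus R1881 agonist added to MDA-kb2 AR-luc cells, incubated 16 h at 37C. Luciferase reporter luminescence quantified, with multiplexed CellTiter-Fluor readout for cell viability.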

[9] = system: thyroid hormone receptor (rat, GH3 cells); test: qHTS assay to identify small molecule agonists of the thyroid receptor (TR) signaling pathway (AID 743066; calls by dose curve)
[10] = qHTS assay to identify small molecule antagonists of the estrogen receptor alpha (ER-alpha) signaling pathway - cell viability counter screen (AID 743074; calls by dose curve;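 note: HEK293 cells carrying ER-alpha-UAS-bla reporter stimulated with 17beta-estradiol; nearly all actives have a fitted effect of over 45% in size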; note: potency is the fitted concentration of half-maximal effect)
Aromatase (Homo sapiens) = Aromatase (Homo sapiens) (UniProt P11511); test: qHTS assay to identify aromatase inhibitors (AID 743083); note: nearly all actives have a fitted effect of over 55% in size; note: potency is the fitted concentration of half-maximal effect
[11] = qHTS assay to identify small molecule antagonists of the androgen receptor (AR) signaling pathway - cell viability counter screen (AID 743033; note: nearly all actives have a fitted effect of over 45% in size; note: potency is the fitted concentration of half-maximal effect)
[12] = qHTS assay to identify small molecule antagonists of the thyroid receptor (TR) signaling pathway - cell viability counter screen (AID 743064); note: nearly all actives have a fitted effect of over 50% in size; note: potency is the fitted concentration of half-maximal effect
How it was run: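 Compounds were tested on GH3.TRE-Luc cells in the presence of T3 at 1 nM final. Following 23.5 h at 37 °C, cell viability was quantified by CellTiter-Fluor.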

[13] = qHTS assay to identify small molecule antagonists of the estrogen receptor alpha (ER-alpha) signaling pathway using the BG1 cell line - cell viability counter screen (AID 743081);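 note: compound given together with 17beta-estradiol as the ER stimulus; nearly all actives have a fitted effect of over 45% in size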; note: potency is the fitted concentration of half-maximal effect
[14] = qHTS assay to identify small molecule antagonists of the thyroid receptor (TR) signaling pathway (AID 743065); note: nearly all actives have a fitted effect of over 55% in size; note: potency is the fitted concentration of half-maximal effect
How it was run: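 Antagonism measured as loss of luciferase signal in GH3 cells stably carrying a TRE-luciferase reporter, co-treated with compound and T3 (1 nM final) for 23.5 h at 37 C. Viability was read in the same well by CellTiter-Fluor.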

[15] = target: Estrogen receptor (Homo sapiens) (UniProt P03372); test: qHTS assay to identify small molecule antagonists of the estrogen receptor alpha (ER-alpha) signaling pathway (AID 743069; active = well fitted curve in the direction sought with a large enough effect in the signal ratio in the repeat runs, not every such curve was filed as active; the % refers to the signal ratio)
How it was run: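 Compound effects are measured against 17beta-estradiol stimulation in HEK293 cells with a UAS-controlled beta-lactamase reporter for ER-alpha. Exposure lasts 18 hr at 37C; LiveBLAzer B/G FRET substrate follows for 2 hr at room temperature.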

[16] = target: Estrogen receptor (Homo sapiens) (UniProt P03372); test: qHTS assay to identify small molecule agonists of the estrogen receptor alpha (ER-alpha) signaling pathway (AID 743075; calls by dose curve)
[17] = target: Estrogen receptor (Homo sapiens) (UniProt P03372); test: qHTS assay to identify small molecule agonists of the estrogen receptor alpha (ER-alpha) signaling pathway using the BG1 cell line (AID 743079); conditions: BG1Luc4E2 cells, ERE-luciferase agonist, 22 h; activation: at 70.3 µM (top of the series); note: nearly all actives have a fitted effect of over 20% in size
[18] = qHTS assay to identify small molecule antagonists of the estrogen receptor alpha (ER-alpha) signaling pathway using the BG1 cell line (AID 743080; calls by dose curve; note: nearly all actives have a fitted effect of over 25% in size)
How it was run: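 Antagonist mode: compounds in DMSO were pinned onto BG1-Luc-4E2 cells alongside 17beta-estradiol agonist, incubated 21.5 h, and ERE-driven luciferase measured with ONE-Glo. Cytotoxicity was multiplexed using CellTiter-Fluor fluorescence.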

[19] = target: Androgen receptor (Homo sapiens) (UniProt P10275); test: qHTS assay to identify small molecule antagonists of the androgen receptor (AR) signaling pathway (AID 743035; active = well fitted inhibition curve with a large enough effect in the signal ratio in the repeat runs, not every such curve was filed as active; the % refers to the signal ratio; note: potency is the fitted concentration of half-maximal effect)
How it was run: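 Beta-lactamase FRET read (2 h RT incubation with LiveBLAzer B/G) following 16 h of compound plus R1881 treatment of AR-UAS-bla HEK293 cells, which had been pre-incubated 4 h at 37C.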

Androgen receptor (Homo sapiens), sequence (P10275 whole entry, looked up): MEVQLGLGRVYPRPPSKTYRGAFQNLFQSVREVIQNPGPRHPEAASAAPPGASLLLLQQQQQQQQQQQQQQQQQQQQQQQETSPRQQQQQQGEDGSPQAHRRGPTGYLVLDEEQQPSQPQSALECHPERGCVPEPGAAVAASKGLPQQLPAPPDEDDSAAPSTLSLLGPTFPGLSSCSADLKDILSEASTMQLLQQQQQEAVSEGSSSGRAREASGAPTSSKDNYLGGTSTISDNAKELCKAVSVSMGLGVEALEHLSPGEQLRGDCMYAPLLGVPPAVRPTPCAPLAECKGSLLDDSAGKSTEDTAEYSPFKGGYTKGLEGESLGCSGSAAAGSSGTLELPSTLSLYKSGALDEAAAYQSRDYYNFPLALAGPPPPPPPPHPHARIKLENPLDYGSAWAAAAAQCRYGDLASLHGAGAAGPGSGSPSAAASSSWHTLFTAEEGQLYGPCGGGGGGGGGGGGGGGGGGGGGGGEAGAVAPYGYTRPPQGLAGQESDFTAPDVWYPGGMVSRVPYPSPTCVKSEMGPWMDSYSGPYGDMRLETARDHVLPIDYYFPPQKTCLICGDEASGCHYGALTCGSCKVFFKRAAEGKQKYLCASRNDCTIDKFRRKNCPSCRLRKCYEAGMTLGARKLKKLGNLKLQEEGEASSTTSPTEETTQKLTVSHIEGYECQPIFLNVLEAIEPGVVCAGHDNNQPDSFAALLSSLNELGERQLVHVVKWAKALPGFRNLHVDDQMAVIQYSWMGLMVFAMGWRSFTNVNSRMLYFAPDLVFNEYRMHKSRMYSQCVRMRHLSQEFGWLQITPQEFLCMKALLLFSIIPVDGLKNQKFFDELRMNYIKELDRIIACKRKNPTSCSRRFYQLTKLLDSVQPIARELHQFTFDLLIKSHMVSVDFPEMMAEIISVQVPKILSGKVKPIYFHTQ
Aromatase (Homo sapiens), sequence (P11511 whole entry, looked up): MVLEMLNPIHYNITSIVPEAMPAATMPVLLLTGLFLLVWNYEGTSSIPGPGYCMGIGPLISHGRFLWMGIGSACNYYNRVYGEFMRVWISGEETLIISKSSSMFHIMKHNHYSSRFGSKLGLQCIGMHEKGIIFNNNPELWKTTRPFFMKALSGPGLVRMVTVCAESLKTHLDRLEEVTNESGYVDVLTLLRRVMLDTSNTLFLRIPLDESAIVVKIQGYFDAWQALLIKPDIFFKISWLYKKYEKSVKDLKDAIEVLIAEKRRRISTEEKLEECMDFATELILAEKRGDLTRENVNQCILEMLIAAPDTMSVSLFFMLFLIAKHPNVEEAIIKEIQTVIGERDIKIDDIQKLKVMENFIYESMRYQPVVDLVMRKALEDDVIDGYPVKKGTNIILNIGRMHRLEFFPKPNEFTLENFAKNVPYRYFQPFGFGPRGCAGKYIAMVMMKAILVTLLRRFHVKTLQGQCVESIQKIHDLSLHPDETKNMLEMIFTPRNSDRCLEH
Estrogen receptor (Homo sapiens), sequence (P03372 whole entry, looked up): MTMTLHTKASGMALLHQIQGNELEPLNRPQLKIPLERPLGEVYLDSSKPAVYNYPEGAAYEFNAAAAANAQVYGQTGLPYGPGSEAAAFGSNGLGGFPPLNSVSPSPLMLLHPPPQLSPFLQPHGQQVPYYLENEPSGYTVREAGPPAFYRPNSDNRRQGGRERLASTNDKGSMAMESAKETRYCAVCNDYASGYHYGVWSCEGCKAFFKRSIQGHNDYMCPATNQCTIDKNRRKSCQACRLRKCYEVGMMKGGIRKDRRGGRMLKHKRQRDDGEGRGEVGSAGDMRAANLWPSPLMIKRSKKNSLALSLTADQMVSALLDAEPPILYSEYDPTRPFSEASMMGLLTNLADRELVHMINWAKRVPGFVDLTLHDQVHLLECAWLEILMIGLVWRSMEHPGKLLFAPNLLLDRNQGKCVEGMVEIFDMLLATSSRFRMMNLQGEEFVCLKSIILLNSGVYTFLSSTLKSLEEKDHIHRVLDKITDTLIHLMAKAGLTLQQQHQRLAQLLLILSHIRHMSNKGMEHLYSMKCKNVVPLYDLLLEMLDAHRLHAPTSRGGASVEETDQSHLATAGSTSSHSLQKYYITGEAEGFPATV

| Structure (SMILES) | Potency [1] | Potency [2] | Potency [3] | Potency [4] | outcome [5] | outcome [6] | Potency [7] | Potency [8] | Potency [9] | Potency [10] | Potency (Aromatase (Homo sapiens)) | Potency [11] | Potency [12] | Potency [13] | Potency [14] | Potency [15] | Potency [16] | Potency [17] | Potency [18] | Potency [19] |
| --- | --- | --- | --- | --- | --- | --- | --- | --- | --- | --- | --- | --- | --- | --- | --- | --- | --- | --- | --- | --- |
| CCOP(=S)(OCC)SC(CCl)N1C(=O)c2ccccc2C1=O (stereo not given) | inactive | 48.6 µM (active) | 43.3 µM (active) | 61.1 µM (active) | inactive | inactive | inactive | 61.1 µM (active) | inactive | inactive | inactive | – | – | – | – | – | – | – | – | – |
| COc1ccc2c3c1O[C@H]1[C@H](O)CC[C@H]4[C@@H](C2)N(C)CC[C@@]341 | inactive | inactive | inactive | inactive | – | – | inactive | – | – | inactive | inactive | inactive | inactive | inactive | – | – | – | – | – | – |
| ClC1(Cl)C2(Cl)C3(Cl)C4(Cl)C(Cl)(Cl)C5(Cl)C3(Cl)C1(Cl)C5(Cl)C24Cl (stereo not given) | inactive | inactive | – | inactive | – | inactive | – | inactive | inactive | inactive | inactive | inactive | inactive | inactive | inactive | inactive | inactive | inactive | inactive | – |
| CC(=O)O.CC(=O)O.CC(=O)O.CC(=O)O.CC(=O)O.CC(=O)O.CC(=O)O.O.O.[Cr].[Cr].[Cr] | inactive | inactive | inactive | inactive | – | – | – | – | inactive | inactive | inactive | inactive | inactive | inactive | – | – | – | – | – | – |
| Nc1nc(N)nc(Cl)n1 | inactive | inactive | – | inactive | – | – | inactive | – | inactive | inactive | inactive | inactive | inactive | inactive | inactive | inactive | inactive | inactive | inactive | – |
| Cc1ccn2nc(S(=O)(=O)Nc3c(F)cccc3F)nc2n1 | inactive | inactive | inactive | inactive | – | – | – | – | – | inactive | inactive | inactive | – | inactive | – | – | – | – | – | – |
| O=C(NC(=O)c1ccccc1Cl)Nc1ccc(OC(F)(F)F)cc1 | inactive | inactive | – | inactive | – | inactive | inactive | inactive | inactive | inactive | inactive | inactive | inactive | inactive | inactive | – | – | – | – | inactive |
| CC(C)(C)c1ccc(OP(=O)(Oc2ccccc2)Oc2ccccc2)cc1 | inactive | 61.5 µM (active) | 27.5 µM (active) | 19.4 µM (active) | – | – | – | – | inactive | inactive | inactive | – | 27.5 µM (active) | inactive | 27.5 µM (active) | – | inactive | – | inactive | – |
| CC(Cc1ccc2c(c1)OCO2)NO (stereo not given) | inactive | inactive | inactive | inactive | – | – | – | – | inactive | inactive | inactive | inactive | inactive | inactive | inactive | inactive | inactive | inactive | inactive | – |
| COc1ccc2c(c1OC)C(=O)O[C@@H]2[C@H]1c2cc3c(cc2CCN1C)OCO3 | inactive | inactive | – | inactive | inactive | inactive | inactive | inactive | inactive | inactive | inactive | inactive | 6.79 µM (active) | – | inactive | – | – | – | – | inactive |
| c1cc[n+]2c(c1)-c1cccc[n+]1CC2 | inactive | 3.35 µM (active) | 3.35 µM (active) | 2.37 µM (active) | – | – | – | – | inactive | inactive | inactive | – | inactive | – | – | inactive | inactive | – | – | – |
| N#Cc1sc2c(=O)c3ccccc3c(=O)c=2sc1C#N | 490 nM (active) | 1.37 µM (active) | – | 0.77 µM (active) | – | inactive | 1.37 µM (active) | 0.306 µM (active) | inactive | 54.9 µM (active) | 2.17 µM (active) | 13.8 µM (active) | 24.3 µM (active) | 27.3 µM (active) | 24.3 µM (active) | – | – | – | – | 9.77 µM (active) |
| O=C(NC(=O)c1c(F)cccc1F)Nc1ccc(Oc2ccc(C(F)(F)F)cc2Cl)cc1F | inactive | 4.33 µM (active) | 21.7 µM (active) | 3.86 µM (active) | – | – | – | – | inactive | inactive | – | – | 43.3 µM (active) | inactive | 38.6 µM (active) | – | – | – | – | – |
| CCO/N=C(\CC)C1=C(O)CC(c2c(C)cc(C)cc2C)CC1=O (stereo not given) | inactive | 48.5 µM (active) | 51.4 µM (active) | 62.5 µM (active) | – | inactive | inactive | – | inactive | inactive | inactive | – | – | – | – | – | inactive | inactive | inactive | – |
| CC(=O)[O-].CC(=O)[O-].O.O.O.[Pb+2] | inactive | inactive | inactive | – | – | – | – | – | inactive | inactive | inactive | inactive | inactive | inactive | – | – | – | – | – | – |
| Cc1c([N+](=O)[O-])c(C)c([N+](=O)[O-])c(C(C)(C)C)c1[N+](=O)[O-] | inactive | 68.6 µM (active) | 68.6 µM (active) | – | – | – | inactive | – | inactive | inactive | – | inactive | – | inactive | – | – | inactive | inactive | inactive | – |
| CC(=O)[O-].CC(=O)[O-].[Co+2] | inactive | inactive | inactive | inactive | – | – | inactive | – | inactive | inactive | inactive | inactive | inactive | inactive | – | – | – | – | – | – |
| CN1CCc2cc3c(cc2C1O)OCO3 (stereo not given) | inactive | inactive | inactive | inactive | – | – | – | – | inactive | inactive | inactive | inactive | – | – | inactive | – | – | – | – | – |
